Results reported in PubChem BioAssay AID2620 (National Center for Advancing Translational Sciences (NCATS), 2010).
Records with an inconclusive call do not appear. A number with no mark means an inactive call. The call rests on the fitted dose curve; in most records, active means well fitted curve in the direction sought with a large enough effect; inconclusive means small, poorly fitted or top-dose-only effect, or another doubt; inactive means no such curve, though single readings can be large or run the other way.

Target: Pyruvate kinase PKM (Homo sapiens) (UniProt P14618)
Sequence (P14618 whole entry, looked up, canonical isoform): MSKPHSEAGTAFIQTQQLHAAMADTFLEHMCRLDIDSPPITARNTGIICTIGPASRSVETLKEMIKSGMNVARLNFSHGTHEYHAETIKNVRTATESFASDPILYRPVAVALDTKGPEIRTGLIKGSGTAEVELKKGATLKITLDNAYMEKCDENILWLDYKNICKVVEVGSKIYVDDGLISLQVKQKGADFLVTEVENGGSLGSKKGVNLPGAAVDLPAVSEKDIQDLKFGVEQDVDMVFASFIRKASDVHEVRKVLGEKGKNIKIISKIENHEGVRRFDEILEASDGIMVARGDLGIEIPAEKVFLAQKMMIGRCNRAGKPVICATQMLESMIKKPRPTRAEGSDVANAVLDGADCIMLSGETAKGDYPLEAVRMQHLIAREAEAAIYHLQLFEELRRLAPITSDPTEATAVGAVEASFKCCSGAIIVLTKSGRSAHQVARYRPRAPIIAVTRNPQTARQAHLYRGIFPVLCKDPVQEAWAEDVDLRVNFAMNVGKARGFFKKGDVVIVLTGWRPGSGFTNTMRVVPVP
Experiment: Secondary LDH Assay for Activators of Human Pyruvate Kinase M1 Isoform: for Probe SAR; further: % of control where 0% means no effect
Conditions: purified hPK-M1, LDH-coupled NADH fluorescence kinetic; series mostly up to 58.2 µM; activity change, negative = inhibition: at the top concentration
From the text: NIH Chemical Genomics Center [NCGC]
Matthew G. Vander Heiden, M.D., Ph.D. [Harvard Medical School, 77 Avenue Louis Pasteur, Boston, MA 02115]
Human pyruvate kinase […] (hPK-M1)enzyme was supplied as a highly purified (>95% pure) preparation from Harvard Medical School and a secondary assay was used to evaluate compounds. This assay couples the formation of pyruvate from […] using lactate dehydrogenase (LDH) and NADH. The depletion of NADH is followed in a fluorescent-based kinetic assay that follows the formation of pyruvate to lactate, as catalyzed LDH. Pyruvate kinase substrates, PEP and ADP, were present in the assay at 0.1 mM and 4 mM respectively. In this kinetic assay initial rates were determined by following the fluorescence of NADH depletion.
NCGC Assay Protocol Summary:
Three uL of substrate mix (final concentration, 50 mM Tris-Cl pH 8.0, 200 mM KCl, 15 mM MgCl2, 0.1 mM PEP, 4.0 mM ADP, and 0.2 mM NADH) was dispensed into black-solid 1536 well plates. 23 nL of compounds were delivered by a pin tool and 1 uL of enzyme mix (final concentrations, 10 nM hPK-M1 and 1 uM of LDH) was added. Plates were immediately placed in ViewLux (Perkin Elmer) and NADH fluorescence was determined at 30 second exposure intervals for between 3 and 6 minutes. Data were normalized to the uninhibited controls.

In order of rising “activity change, negative = inhibition” value:
1. Cc1ccc(Nc2c(-c3ccc(C)o3)nc3ccccn23)cc1  -25.5%
2. Cc1ccc(Nc2c(-c3ccc(C)s3)nc3cccc(C)n23)cc1  -21.1%
3. O=C1c2ccccc2C(=O)N1c1ccc(Cl)cc1  -5.95%
4. CNc1cccc(S(=O)(=O)N2CCN(S(=O)(=O)c3ccc4c(c3)OCCO4)CC2)c1  -4.54%
5. CN(C)c1cccc(S(=O)(=O)N2CCN(S(=O)(=O)c3ccc4c(c3)OCCO4)CC2)c1  -4.42%
6. O=C1c2ccccc2C(=O)N1c1cccc(Cl)c1  -4.02%
7. O=C1CCc2cc(S(=O)(=O)Nc3ccc4ncccc4c3)ccc2N1  -3.94%
8. Cc1ccc(NS(=O)(=O)c2cc3c(cc2N2CCC2)NC(=O)CC3)cc1C  -3.5%
9. Cc1cc(N2C(=O)c3ccccc3C2=O)n[nH]1  -2.21%
10. O=C1c2ccccc2C(=O)N1Cc1ccccc1  -1.98%
11. Cc1ccccc1Nc1c(-c2ccc(Cl)s2)nc2ccccn12  -1.95%
12. O=C1CCc2cc(S(=O)(=O)Nc3cccc(B(O)O)c3)ccc2N1  -1.4%
13. O=C1NS(=O)(=O)c2ccccc21  -0.749%
14. Cc1ccc(NS(=O)(=O)c2ccc(-c3ccccc3)cc2)cc1C  1.51%
15. O=C1c2ccccc2C(=O)N1c1ccccc1O  2.14%
16. CC(=O)Nc1cccc(S(=O)(=O)Nc2ccc(C)c(C)c2)c1  2.8%
17. O=C1CCc2cc(Cl)c(S(=O)(=O)Nc3ccc(Cl)c(Cl)c3)cc2N1  2.94%
18. COc1cccc(NS(=O)(=O)c2ccc3c(c2)CCC(=O)N3)c1  3.28%
19. Cc1ccc(NS(=O)(=O)c2ccc3c(c2)CC(=O)N3C)cc1C  3.41%
20. Cc1ccc(NS(=O)(=O)c2ccc(Cl)cc2)cc1C  3.96%
21. Cc1cc(NS(=O)(=O)c2ccc3c(c2)CCC(=O)N3)ccc1F  4.47%
22. O=S1(=O)N=C(Oc2ccc(Cl)cc2)c2ccccc21  5.61%
23. Cc1cccc(NS(=O)(=O)c2ccc3c(c2)CCC(=O)N3)c1  5.91%
24. O=C1c2ccccc2C(=O)N1c1ncccc1O  6.3%
25. O=C1c2ccccc2C(=O)N1c1cccc(O)c1  6.45%
26. Cc1ccc(NS(=O)(=O)c2ccc3c(c2)CCC(=O)N3)cc1C  7.13%
27. Cc1ccc(NS(=O)(=O)c2ccc3c(c2)CCCC(=O)N3)cc1C  7.88%
28. O=C1c2ccccc2C(=O)N1c1ccncc1  10.2%
29. Cc1ccc(NS(=O)(=O)c2cc3c(cc2-c2ccsc2)NC(=O)CO3)cc1C  11.5%
30. COc1ccccc1N1C(=O)c2ccccc2C1=O  11.6%
31. COc1ccc(Nc2c(-c3ccc(C)o3)nc3ccccn23)cc1  12%
32. Cc1ccc(-c2nc3cnccn3c2Nc2ccc(C(C)C)cc2)o1  12.3%
33. Fc1ccccc1-c1ccc(-c2nc3ccc(Cl)cn3c2Nc2ccc(Cl)cc2)o1  13.2%
34. COc1cc(F)c(S(=O)(=O)N2CCCN(S(=O)(=O)c3cccc(N)c3)CC2)c(F)c1  13.9%
35. Cc1ccc(NS(=O)(=O)c2ccc3[nH]c(=O)[nH]c3c2)cc1C  15.5%
36. Cc1ccc(NS(=O)(=O)c2ccc3c(c2)NC(=O)CO3)cc1C  15.7%
37. COc1ccc(S(=O)(=O)Nc2ccc(C)c(C)c2)cc1  16%
38. O=C1CCc2cc(S(=O)(=O)Nc3ccc(Cl)c(Cl)c3)ccc2N1  18.2%
39. O=C1CCc2cc(S(=O)(=O)Nc3cccc(C(F)(F)F)c3)ccc2N1  19.6%

O=S1(=O)N=C(Oc2ccccc2)c2ccccc21 was tested, and the “activity change, negative = inhibition” value was 3.28% [at 82.8 µM].
